Screening data as filed in PubChem.
Shown are actives, neighbours in structure and some others; about 1.5% of the full set was active somewhere.
PolyA inh = polyadenylation inhibitors in yeast reporter cells, primary screen, luminescence, S. cerevisiae; S. cerevisiae SKY197-pL101 polyadenylation reporter, beta-gal luminescence; efflux-impaired pdr1/pdr3 knockout yeast; score 100 = 6 SD above DMSO; activity score, % at 12 µM; 300,000 tested, 0.02% active; AID 1875, 2009;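 active means lowest replicate activity score at least 50, where 100 means six control SD above control mean; inconclusive means lowest score under 50 but half or more replicates reach 50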;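 further: yeast exposed to compound for 9 h at 30 °C; higher score means more reporter readthrough which indicates perturbed polyadenylation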
Efflux pump inh = inhibitors of Candida efflux pumps in yeast, primary screen, S. cerevisiae, Nile Red, multiplex; inhibition, % at 10 µM; 330,000 tested, 0.44% active; AID 485275, 2010; S. cerevisiae Candida pump triplex;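 active means plate passing quality check with inhibition over a set limit, or well fluorescence over plate mean plus 4 SD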;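 further: Nile Red retained in pooled yeast measured as flow cytometry median fluorescence; 0% = buffer negative control and 100% = Enniatin B positive control; higher means more Nile Red kept so more efflux inhibition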
NALP1 yeast inh = NALP1 inflammasome inhibitors in reconstituted yeast, colorimetric, S. cerevisiae, triplicate retest; S. cerevisiae NALP1/ASC/caspase-1 growth, X-gal OD620, 72 h; inhibition, % at 10 µM; 280,000 tested, 0.61% active; AID 2071, 2009; in the data active means inhibition mostly above about 24%, no sharp cut-off; inactive means mostly below about 32%
HDAC3 inhib = HDAC3 deacetylase inhibitors, primary screen, biochemical, fluorescence, cell-free homogeneous; Histone deacetylase 3 (Homo sapiens), O15379; recombinant HDAC3, fluorogenic peptide/trypsin coupled; inhibition, % at 8.3 µM; 320,000 tested, 0.15% active; AID 2718, 2010; in the data active means inhibition above about 26%, passing the limit was not always enough; inconclusive means no clear call, values can overlap the other calls
Target sequence (O15379 whole entry, looked up): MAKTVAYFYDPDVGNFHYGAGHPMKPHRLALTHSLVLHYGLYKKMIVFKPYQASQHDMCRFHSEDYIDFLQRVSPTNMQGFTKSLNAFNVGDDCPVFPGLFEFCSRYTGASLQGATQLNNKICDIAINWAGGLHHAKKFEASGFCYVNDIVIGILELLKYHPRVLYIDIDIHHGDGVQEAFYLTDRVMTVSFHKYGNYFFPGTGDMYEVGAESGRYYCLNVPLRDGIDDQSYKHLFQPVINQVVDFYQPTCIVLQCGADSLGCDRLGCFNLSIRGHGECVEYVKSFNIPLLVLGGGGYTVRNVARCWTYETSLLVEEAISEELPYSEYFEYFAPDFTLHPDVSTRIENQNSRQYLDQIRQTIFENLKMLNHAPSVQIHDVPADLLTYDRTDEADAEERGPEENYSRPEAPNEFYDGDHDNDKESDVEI
GASC-1 inh = inhibitors of GASC-1 histone demethylase, primary screen, biochemical, fluorescence, DELFIA europium; GST-JMJD2C(1-420) H3K9me3 demethylation; 330,000 tested, 0.069% active; inhibition, % at 2.35 µM; Lysine-specific demethylase 4C (Homo sapiens), Q9H3R0;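 active means more than half of a compound's replicate wells show inhibition beyond 50%, single wells judged on their own value; inconclusive means some, but no more than half, of replicates pass 50% inhibition; inactive means no replicate passes 50% inhibition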;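 further: signal counts dimethyl H3K9 product captured on neutravidin plate; 0% = median of DMSO wells and 100% = 0.3 times that DMSO median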
NALP3 yeast inh = NALP3 inflammasome inhibitors in reconstituted yeast, primary screen, luminescence, uHTS. 330,000 tested, 0.39% active. AID 2825, 2010. Yeast reconstituted NLRP3/ASC/caspase-1, beta-gal luminescence, 24 h. inhibition, % at 10 µM;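 active means inhibition of 50% or more; inactive means inhibition below 50%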;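 further: plate controls were induced DMSO wells for no effect and uninduced yeast grown without galactose for full effect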
Starred values were filed as active, the others as inactive; ? = inconclusive; · = not tested or not shown.

SMILES	PolyA inh	Efflux pump inh	NALP1 yeast inh	HDAC3 inhib	GASC-1 inh	NALP3 yeast inh
Cc1nn(C(C)C(=O)NC2CCCCCC2)c(=O)c2nn(-c3ccccc3)c(C)c12 (centres undefined)	13.6	0.3	9.7	-2.3	-0.3	3.6
C#CCNC(=O)C1=C[C@@H](C(C)(C)C)C[C@@H](OCc2ccc(CO)cc2)O1	-7.7	0.1	29.7*	-1.0	7.9	12.1
CCCCc1nc2cc(C(=O)NCc3cc(C)n(C)n3)ccc2o1	-14.0	1.0	-9.8	2.2	-4.3	2.1
COc1ccccc1-c1cc(C(=O)NC2CCN(C)CC2)c2ccc(Cl)c(C)c2n1	-0.1	1.6*	25.0	1.8	-6.3	23.0
CN1C(=O)/C(=C/c2ccc(-c3ccccc3[N+](=O)[O-])o2)SC1=Nc1ccc(Cl)c(C(=O)O)c1	15.8	0.8	10.3	4.3	-0.5	·
COc1ccc(C(=O)n2nc(-c3ccccc3)nc2N)cc1OC	-3.4	-0.1	-8.5	61.7*	17.9	2.0
CC(=O)c1c(C)nn(C(=O)c2cccs2)c1C	-19.9	-0.3	2.2	40.9*	-7.3	1.0
CCn1c(SCC(=O)Nc2cccc(S(=O)(=O)N(C)c3ccccc3)c2)nnc1C1CC1	·	0.1	·	4.7	-7.5	23.3
COc1ccc(C(=O)CN2C3=NCCCN3c3ccccc32)cc1OC	-5.8	0.0	22.3	-2.0	-9.8	8.9
COc1ccc(C(=O)n2nc(-c3ccc(OC)cc3)nc2N)cc1	-11.0	1.3	25.8	58.7*	0.4	6.0
C/C(=N\NC(=O)C1CC1)c1ccccc1O	20.6	0.1	-6.2	1.6	-4.3	-2.7
Cc1ccc(/C=N/NC(=O)c2cc(C)oc2C)cc1	14.1	-0.1	36.4*	2.0	-25.8	20.5
O=C1OCCN1c1c(-c2ccccc2)c(-c2cccs2)nc2c(-c3ccccc3)cccc12	2.0	0.1	-6.3	-0.6	15.1	9.6
COCCn1c(SCc2cccc(F)c2)nc2cc(C(=O)OC)ccc2c1=O	2.2	0.1	25.2	1.0	3.8	8.9
Cc1ccc(C2=NCCn3c2c2ccc(C(F)(F)F)cc2[n+]3[O-])cc1	-6.8	0.0	·	-4.8	-4.1	1.8
COc1ccc(CNc2ncnc3sccc23)cc1	114.0*	-0.2	12.2	2.2	-0.2	35.6
O=C1C=C(/C=C/c2ccccc2)C[C@@H](c2ccc(F)cc2)C1	·	0.0	·	7.0	7.7	8.6
O=C(NCc1nnnn1-c1ccc(F)c(F)c1)c1cc2ccccc2o1	-3.5	0.2	·	2.0	14.8	13.2
N#CC12CCCCC1CC1CCCCC1(C#N)N2Cc1ccccn1 (centres undefined)	0.3	0.4	37.5*	-8.9	-1.9	12.9
COc1ccc(CCNC(=O)CSc2nc3[nH]ncc3c(=O)n2-c2ccc(Cl)cc2Cl)cc1OC	-5.5	0.0	18.6	1.3	-3.5	5.3
NCCS	4.6	0.0	47.0*	4.3	1.0	45.3
CCc1cc(=O)oc2cc(OC(=O)c3ccco3)ccc12	1.6	3.9	8.1	13.4	2.6	2.2
CN1/C(=C\C=Nc2ccc3ccccc3c2)C(C)(C)c2ccccc21	·	0.3	28.3*	11.2	-18.7	15.2
Cc1ccc(S(=O)(=O)c2ccc([N+](=O)[O-])cn2)cc1	-9.6	-0.4	34.6*	-11.1	15.0	-31.1
O=C(CSCc1cnn(-c2ccccc2)c1-n1cccc1)NCc1cccs1	12.3	0.3	16.5	6.3	10.4	3.8
SMILES	PolyA inh	Efflux pump inh	NALP1 yeast inh	HDAC3 inhib	GASC-1 inh	NALP3 yeast inh
O=C(Nc1ccc(Oc2cccnc2)cc1)C1CCN(Cc2cccc(Cl)c2)CC1	8.9	0.0	35.9*	2.0	-3.1	25.4
Cc1cc(Br)ccc1OCCNCc1ccccc1	-13.1	0.0	29.2*	3.5	-4.3	43.6
Nc1c(Cl)ncnc1NCc1cccnc1	0.1	-0.1	17.3	-9.6	54.6*	1.8
Cc1onc(-c2ccccc2Cl)c1C(=O)N1CCN(c2nc3ccccc3s2)CC1	-5.5	0.1	34.2*	4.8	39.3	6.0
COc1ccccc1NC(=O)CSC1CC(=O)N(c2ccc3c(c2)OCO3)C1=O (centres undefined)	5.5	0.1	30.6*	1.7	0.9	24.6
CC(=O)N(c1ccc(C(F)(F)F)cc1)S(=O)(=O)c1ccc(N2C(=O)CCC2=O)cc1	-8.1	0.1	31.7*	-1.8	12.7	-11.4
COc1cc(C(=O)Nc2ccc3nc(N4CCOCC4)sc3c2)cc(OC)c1OC	·	0.3	·	7.1	13.5	7.0
CC1CCN(C(=O)CNC(=O)c2ccc(Br)o2)CC1	·	0.2	·	-6.9	3.4	10.2
CC(C)(C)CC(=O)Nc1cccc2c1CCCC2	-1.9	0.1	-1.1	-2.3	-2.0	3.3
Cc1ccc(SCC(=O)OCc2csc(CC(=O)Nc3ccccc3C)n2)cc1C	·	0.3	·	2.9	6.4	5.8
O=C(N/N=C/c1coc2ccccc2c1=O)c1ccncc1	15.2	0.1	7.1	-1.1	2.6	20.0
C[C@H]1CN([C@@H](C)CO)C(=O)Cc2cc(NC(=O)Cn3cnnn3)ccc2O[C@H]1CN(C)Cc1ccncc1	·	0.1	·	5.4	16.2	-13.8
O=C1OC(c2ccc(Cl)cc2)=N/C1=C\C=C\c1ccco1	-7.4	0.1	-3.2	?	-23.1	12.3
Cc1cc(N2CCN(C)CC2)nc2ccc(NC(=O)c3ccc(Br)o3)cc12	5.3	0.1	38.5*	10.2	-19.2	3.2
CN(C)CCCNS(=O)(=O)c1ccc(Cl)s1	2.7	-0.1	29.9*	-0.6	-1.4	5.7
C=CCC[C@H](Cc1ccc(F)cc1)C(=O)OC[C@@H](Cc1c[nH]c2ccccc12)NC(=O)[C@@H](CC=C)CC(=O)N(CCO)Cc1ccccc1	·	0.4	·	40.0*	-17.0	20.7
O=C(CSc1nnc(-c2ccc(Cl)cc2)n1Cc1ccco1)c1cccs1	-1.0	-0.1	30.9	1.4	-8.8	4.4
